Results filed as inconclusive are left out. A call without a number means that no potency is given here. Unmarked numbers belong to inactive results. The source made the active and inactive calls. Calls come from the whole dose curve; as a rule, active = well fitted curve in the direction sought with a large enough effect; inconclusive = small, poorly fitted or top-dose-only effect, or another doubt; inactive = no such curve, though single readings can be large; an effect the other way counts as inactive or inconclusive.
How the values were obtained:
[1] = biological target: Cellular tumor antigen p53 (Homo sapiens) (UniProt P04637); experiment: Primary qHTS for small molecule compounds that upregulate eGFP-tagged delta133p53alpha (in N-terminal) cells. (AID 2060322); conditions: NCI-H358 eGFP-delta133p53alpha fluorescence, 24 h; activation: hits give high values; note: nearly all actives have a fitted effect of over 75% in size; note: potency is the fitted concentration of half-maximal effect;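 for activation: cells pre-induced with doxycycline then dosed without doxycycline; series mostly up to about 56 µM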
Method in brief: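 NCI-H358 cells pre-induced 24 h with 10 ng/ml doxycycline for eGFP-delta133p53alpha, plated dox-free and exposed 24 h at 37C to titrated compounds. Fixed, Hoechst-stained; gated GFP peak intensity by laser scanning cytometry, normalized to DMSO (0%) and 57.5 uM 5-azacytidine (100%).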

[2] = biological target: Aldehyde dehydrogenase, mitochondrial (Homo sapiens) (UniProt P05091); experiment: qHTS for Inhibitors of the Aldehyde Dehydrogenase Family (ALDH2) Primary screen (AID 2061308); note: nearly all actives have a fitted effect of over 55% in size
[3] = biological target: Retinaldehyde dehydrogenase 3 (Homo sapiens) (UniProt P47895); experiment: qHTS for Inhibitors of the Aldehyde Dehydrogenase Family (ALDH1A3) Primary screen (AID 2061315)

Sequence of Cellular tumor antigen p53 (Homo sapiens) (P04637 whole entry, looked up): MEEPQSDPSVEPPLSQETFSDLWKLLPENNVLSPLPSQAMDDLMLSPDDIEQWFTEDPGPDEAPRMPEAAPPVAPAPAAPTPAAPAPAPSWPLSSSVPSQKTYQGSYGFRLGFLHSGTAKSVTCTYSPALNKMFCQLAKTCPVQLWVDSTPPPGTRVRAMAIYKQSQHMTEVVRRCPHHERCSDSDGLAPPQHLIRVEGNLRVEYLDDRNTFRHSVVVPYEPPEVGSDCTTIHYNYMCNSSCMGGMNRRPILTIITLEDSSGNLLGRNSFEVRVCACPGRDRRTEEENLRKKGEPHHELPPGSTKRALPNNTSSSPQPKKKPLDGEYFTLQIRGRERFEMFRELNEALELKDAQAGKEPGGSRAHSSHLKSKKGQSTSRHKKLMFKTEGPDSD

Row | Structure (SMILES) | activation [1] | Potency [2] | Potency [3] | Potency [1] | activity change, negative = inhibition [2] | activity change, negative = inhibition [3]
1 | CC1(C)CC2C3=CCC4[C@@]5(C)CC[C@H](OC6OCC(O)C(OC7OC(CO)C(O)C(O)C7O)C6O)C(C)(C)C5CC[C@@]4(C)[C@]3(C)C[C@H](O)[C@@]2(CO)[C@H](OC(=O)c2ccccc2)C1 (some centres not stated) | 19.8% | inactive | inactive |  |  | 
2 | O=C1N(CC2CCCCN2)CCN1c1ccccc1 (configuration not stated) | 5.73% | inactive | inactive |  |  | 
3 | Cc1noc(=O)c2ccc(NC(=O)C(O)(CC(C)(C)c3cccc4c3OCC4)C(F)(F)F)cc12 (configuration not stated) | 19.7% | inactive | inactive |  |  | 
4 | C=C1C2(CCC(=O)OC2(C)C)CC(OC(=O)/C(C)=C/C)C2(C)C13OC14C(=O)OC(C)(C(=O)C12C(=O)OC4C)C3OC(C)=O (configuration not stated) | -0.763% | inactive | inactive |  |  | 
5 | Nc1c(S(=O)(=O)c2ccccc2)c2nc3ccccc3nc2n1-c1ccc(F)cc1 | -10.3% | inactive | inactive |  |  | 
6 | C[C@H](CCC(=O)O)[C@H]1CC[C@H]2[C@@H]3C[C@H](O)[C@@H]4C[C@H](O)CC[C@]4(C)[C@H]3CC[C@]12C | 1% | inactive | inactive |  |  | 
7 | C=C(C(=O)O[C@H]1C/C(C)=C/CC/C(CO)=C/[C@H]2OC(=O)C(=C)[C@H]12)C(O)CO (some centres not stated) |  | inactive | inactive | 18.6 µM (active) |  | 
8 | CC1(C)CC23[C@@H]4CC(=O)[C@@H]2COC(=O)[C@@H]3CC[C@H]41 | -5.36% | inactive | inactive |  |  | 
9 | C[C@@H]1CC[C@]2(C(=O)O)CC[C@]3(C)C(=CCC4[C@@]5(C)C[C@@H](O)[C@H](O)[C@@](C)(CO)C5CC[C@]43C)C2[C@]1(C)O (some centres not stated) | 29.5% | inactive | inactive |  |  | 
10 | CC1=CC2/C=C(\C)CC[C@@H](O)[C@@H](O)[C@@H]3O[C@@H]3C(=O)[C@]23C(=O)N[C@@H](CC(C)C)[C@@H]3[C@@H]1C (some centres not stated) | 0% | inactive | inactive |  |  | 
11 | CC(=O)OC/C=C(\C)C(CC1C(C)=C(OC(C)=O)C(=O)C2C(C)(C)C(O)CCC12C)OC(C)=O (configuration not stated) | -2.68% | inactive | inactive |  |  | 
12 | C[C@@H]1CC[C@]2(C(=O)O)CC[C@]3(C)C(=CCC4[C@@]5(C)CC[C@H](O)C(C)(C)C5C(O)C[C@]43C)[C@@H]2[C@]1(C)O (some centres not stated) | 0.893% | inactive | inactive |  |  | 
13 | CC1(C)C(=O)N2c3ccccc3C(O)(CC(C(=O)O)n3cnc4ccccc4c3=O)C2N1O (configuration not stated) | 16% | inactive | inactive |  |  | 
14 | C/C=C(\C)C(=O)OC[C@H]1O[C@@H](O[C@H]2[C@@H](O[C@H]3O[C@H](COC(=O)/C(C)=C/C)[C@@H](O)[C@H](O)[C@H]3O[C@@H]3O[C@H](COC(=O)/C(C)=C/C)[C@@H](O)[C@H](OC(=O)/C(C)=C/C)[C@H]3O)O[C@H](COC(=O)/C(C)=C/C)[C@@H](O)[C@@H]2O)[C@H](O)[C@@H](O)[C@@H]1O | -15.3% | inactive | inactive |  |  | 
15 | CC1OC(OC2C(C)OC(OC3C(OC(=O)/C=C/c4ccc(O)cc4)C(CO)OC(OC4(COC(=O)/C=C/c5ccc(O)cc5)OC(CO)C(O)C4O)C3OC3OCC(O)(CO)C3O)C(O)C2O)C(O)C(O)C1O (configuration not stated) | 14.5% | inactive | inactive |  |  | 
16 | C[C@@H]1C(=O)O[C@H]2CC34[C@H]5C[C@@H](C(C)(C)C)C36[C@@H](OC(=O)[C@@H]6O)O[C@@]4(C(=O)O5)[C@]21O (some centres not stated) | 19.1% | inactive | inactive |  |  | 
17 | Cc1cccc(C)c1-n1c(=O)c2cnc(Nc3ccc(N4CCN(C)CC4)cc3)nc2n2c3ccccc3nc12 |  | inactive | inactive | 30.1 µM (active) |  | 
18 | CC1=C2[C@@H]([C@H](C)CC[C@H]2/C=C(\C)C(=O)O)[C@H](O)C1 | -10.7% | inactive | inactive |  |  | 
19 | COC(=O)[C@H]1[C@H]2C[C@@H]3c4[nH]c5cc(OC)ccc5c4CCN3C[C@H]2C[C@@H](OC(=O)/C=C/c2cc(OC)c(OC)c(OC)c2)[C@@H]1OC |  | inactive | inactive | 7.93 µM (active) |  | 
20 | Cc1csc(NC(=O)c2ccc(COc3cccc(Cl)c3)o2)n1 | -9.67% | inactive | inactive |  |  | 
21 | Cn1cc(S(C)=O)c(=O)c2ccc(F)cc21 (configuration not stated) | -7.53% | inactive | inactive |  |  | 
22 | CCC(C)/C=C(C)/C=C/C1=CC2=C(Cl)C(=O)C(C)(OC(C)=O)C(=O)C2=CN1C(CCC(=O)O)C(=O)O (configuration not stated) | -13% | inactive | inactive |  |  | 
23 | C/C=C(/C)C(=O)O[C@H]1C=C(C)C[C@H](OC(=O)c2ccc(O)cc2)C2[C@](O)(C(C)C)CC[C@@]21C (some centres not stated) | -5.34% | inactive | inactive |  |  | 
24 | CC1=C(c2ccc(NC(=O)c3c(F)cccc3F)cc2)CN(c2nccs2)CC1 | 21.7% | inactive | inactive |  |  | 
25 | CC1CC(=O)C2=C(O1)OC1(C)CCC3C(C)(C)C=CC(=O)C3(C)C1C2 (configuration not stated) | -29.5% | inactive | inactive |  |  | 

Row | Structure (SMILES) | activation [1] | Potency [2] | Potency [3] | Potency [1] | activity change, negative = inhibition [2] | activity change, negative = inhibition [3]
26 | C=C(C(=O)O)[C@@H]1CC=C2CCC[C@H](C)[C@@]2(C)C1 | -21.4% | inactive | inactive |  |  | 
27 | CC(=O)O[C@@H]1C(=O)C(C)=C(CCC(C)CC(=O)O)[C@@]2(C)CCCC(C)(C)C12 (some centres not stated) | 0.893% | inactive | inactive |  |  | 
28 | C/C=C(/C=C(C)/C=C/C=C/C=C(\C)C(=O)C12OC1C(O)(CCO)NC2=O)C(=O)OC (configuration not stated) | -13.7% | inactive | inactive |  |  | 
29 | CCNC(=O)Nc1ccc(-c2nc3c(c(N4CCOC[C@@H]4C)n2)CCN(c2ncccn2)C3)cc1 | -14.3% | inactive | inactive |  |  | 
30 | CC1(C)CC[C@]2(C(=O)O[C@@H]3O[C@H](CO[C@@H]4O[C@H](CO)[C@@H](O)[C@H](O)[C@H]4O)[C@@H](O)[C@H](O[C@@H]4O[C@H](CO)[C@@H](O)[C@H](O)[C@H]4O)[C@H]3O)CC[C@]3(C)C(=CCC4[C@@]5(C)CC[C@H](O[C@@H]6OC[C@@H](O)[C@H](O)[C@H]6O)[C@@](C)(C(=O)O)C5CC[C@]43C)[C@@H]2C1 (some centres not stated) | 0% | inactive | inactive |  |  | 
31 | CC1CCC2(C)C(CC(O)C(O)C23CO3)C1(C)CCC1=CC(O)OC1=O (configuration not stated) | -2.29% | inactive | inactive |  |  | 
32 | COC(=O)C1=CO[C@@H](O[C@@H]2O[C@H](CO)[C@@H](O)[C@H](O)[C@H]2O)[C@@H]2[C@@H](C)[C@@H](OC(=O)/C=C/c3ccccc3)[C@@H](O)[C@H]12 | -5.34% | inactive | inactive |  |  | 
33 | O=C(NCCCc1ccccc1)c1cccc(-c2cc(O)c3ncccc3c2)c1 | 7.67% | inactive | inactive |  |  | 
34 | CCC(C)(O)C(O)C(=O)OCc1ccc(O[C@@H]2O[C@H](CO)[C@@H](O)[C@H](O)[C@H]2O)c(OC)c1 (some centres not stated) | -5.36% | inactive | inactive |  |  | 
35 | COc1ncc2cc(C(=O)Nc3cc(C(=O)NCc4cccc(Cl)c4)ccc3Cl)c(=O)[nH]c2n1 |  | inactive | inactive | 2.69 µM (active) |  | 
36 | CC1CCC2C(C)(C)[C@@H](O)CC[C@]2(C)C12Cc1c(O)cc3c(c1O2)CN(C(CCC(=O)O)C(=O)O)C3=O (some centres not stated) | 23.2% | inactive | inactive |  |  | 
37 | O=C(/C=C/c1ccc(O)cc1)OCC1=C[C@@H](O)[C@@H]2C=CO[C@@H](O[C@@H]3O[C@H](CO)[C@@H](O)[C@H](O)[C@H]3O)[C@H]12 | -9.16% | inactive | inactive |  |  | 
38 | CC(=O)OC1[C@H]2[C@@H](C[C@@H](C)[C@@H]3C=CC(=O)[C@@]13C)OC(=O)[C@@H]2C (some centres not stated) |  | inactive | inactive | 21.3 µM (active) |  | 
39 | COc1c(C(O)CC(C)C)ccc2c1C(=O)OCc1cc(C)cc(O)c1O2 (configuration not stated) | -2.68% | inactive | inactive |  |  | 
40 | C=C(C)[C@H]1CC[C@]2(C(=O)O)CC[C@]3(C)C(CCC4[C@@]5(C)CCC(=O)C(C)(C)C5CC[C@]43C)C12 (some centres not stated) | -11.6% | inactive | inactive |  |  | 
41 | C=CC(C)(CC/C=C(\C)CC/C=C(\C)CC(O)/C=C(\C)C(=O)O)O[C@@H]1O[C@H](CO)[C@@H](O)[C@H](O)[C@H]1O[C@@H]1O[C@H](CO)[C@@H](O)[C@H](O)[C@H]1O (some centres not stated) | -12.2% | inactive | inactive |  |  | 
42 | COc1ccc(NC(=O)C2C[C@H](C)CC[C@H]2C(C)C)cc1 (some centres not stated) | 5.67% | inactive | inactive |  |  | 
43 | CC1(C)CCCC2(C)C(C(=O)O)=CCC12 (configuration not stated) | -24.4% | inactive | inactive |  |  | 
44 | COC1CC(OC2CCC3(C)C(=CCC4C3C(OC(C)=O)C(OC(=O)/C=C/c3ccccc3)C3(C)C(C(C)O)CCC43O)C2)OC(C)C1OC1CC(OC)C(OC2OC(C)C(OC3OC(CO)C(O)C(O)C3O)C(OC)C2O)C(C)O1 (configuration not stated) | 2.29% |  |  |  | 13.8% [at 11.2 µM] | 9.46% [at 11.2 µM]
45 | COc1cc2c(cc1O)[C@H](c1ccc(O[C@@H]3O[C@H](CO)[C@@H](O)[C@H](O)[C@H]3O)c(OC)c1)[C@@H](CO)[C@](O)(CO)C2 | -15.3% | inactive | inactive |  |  | 
46 | CC(C)NCCCn1c(Sc2cc3c(cc2I)OCO3)nc2c(N)ncnc21 | 10% | inactive | inactive |  |  | 
47 | Cc1nc(Nc2n[nH]c3c2CN(C(=O)NC(CN(C)C)c2ccccc2)C3(C)C)c2sccc2n1 (configuration not stated) |  | inactive | inactive | 10.7 µM (active) |  | 
48 | CC1CCC2(C(=O)O)CCC3(C)C(=CCC4C5(C)C[C@@H](O)[C@@H](O)C(C)(CO)C5CCC43C)C2C1(C)O (some centres not stated) | 11.6% | inactive | inactive |  |  | 
49 | CC(=O)OC[C@@]12[C@H](O)C[C@@H](C)[C@]3(C[C@@H](c4ccoc4)OC3=O)[C@H]1C[C@H](O)C[C@]21CO1 | 27.5% | inactive | inactive |  |  | 

Reference: PubChem BioAssay (NCATS)
